Calls of active or inactive are those of the source. The calls were made as follows: active = hit-call score of the fitted dose curve at least 0.9, where 1 is the maximum; inactive = score below 0.9.
Legend:
[1] = read-out: Transforming growth factor beta 1 (TGFb1), TGFB1 (gene 7040); assay: BSK_KF3CT_TGFb1: BioMAP Diversity Plus: KF3CT Assay for Transforming growth factor beta 1 (TGFb1) Biomarker Activity (AID 2283072); conditions: primary human keratinocytes with fibroblasts; actives raise or lower the signal
In short: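 Human keratinocyte/foreskin fibroblast co-culture; TGF-b1 measured by ELISA 24 h after dosing, fitted bidirectionally versus DMSO. Cytotoxicity checked in parallel cultures by total protein (SRB staining, 560 nm).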

[2] = read-out: C-C motif chemokine 2 (Homo sapiens) (UniProt P13500); assay: BSK_KF3CT_MCP1: BioMAP Diversity Plus: KF3CT Assay for Monocyte Chemoattractant Protein 1 (MCP1/CCL2) Biomarker Activity (AID 2283073); conditions: primary human keratinocytes with fibroblasts; actives raise or lower the signal
In short: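 KF3CT skin co-culture (keratinocytes/foreskin fibroblasts), 24 h post-dose; MCP-1 by ELISA; gain/loss of signal fit bidirectionally vs DMSO baseline.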

[3] = read-out: Matrix Metallopeptidase 9 (MMP9), MMP9 (gene 4318); assay: BSK_KF3CT_MMP9: BioMAP Diversity Plus: KF3CT Assay for Matrix Metallopeptidase 9 (MMP9) Biomarker Activity (AID 2283074); conditions: primary human keratinocytes with fibroblasts; actives raise or lower the signal;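 also: MMP9 protein level quantified by ELISA in the co-culture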
In short: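 Human keratinocyte and foreskin fibroblast co-culture exposed to chemicals for 24 h; MMP9 biomarker measured by ELISA, bidirectional fitting relative to DMSO; cytotoxicity tracked by SRB total protein staining in parallel cultures.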

[4] = read-out: urokinase plasminogen activator (uPA), PLAU (gene 5328); assay: BSK_KF3CT_uPA: BioMAP Diversity Plus: KF3CT Assay for urokinase plasminogen activator (uPA) Biomarker Activity (AID 2283075); conditions: primary human keratinocytes with fibroblasts; actives raise or lower the signal
In short: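 Primary human keratinocyte/foreskin fibroblast co-culture exposed to chemical; uPA measured by ELISA at 24 h. Bidirectional fit versus DMSO, with parallel SRB total-protein staining for cytotoxicity.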

[5] = read-out: CD40, CD40 (gene 958); assay: BSK_LPS_CD40: BioMAP Diversity Plus: LPS Assay for CD40 Biomarker Activity (AID 2283076); conditions: primary human HUVEC with PBMC; actives raise or lower the signal
In short: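 ELISA readout of CD40 in HUVEC/PBMC co-culture (BSK_LPS system), 24 h post-dosing; bidirectional curve fit, DMSO baseline; parallel SRB total-protein staining for cytotoxicity.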

[6] = read-out: E-selectin (Homo sapiens) (UniProt P16581); assay: BSK_LPS_Eselectin: BioMAP Diversity Plus: LPS Assay for Eselectin Biomarker Activity (AID 2283077); conditions: primary human HUVEC with PBMC; actives raise or lower the signal
In short: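 ELISA readout of E-selectin, 24 h post-dose, HUVEC + PBMC co-culture (LPS system). Gain or loss of signal vs DMSO baseline, bidirectional fit.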

[7] = read-out: Interleukin-8 (IL8), CXCL8 (gene 3576); assay: BSK_LPS_IL8: BioMAP Diversity Plus: LPS Assay for Interleukin-8 (IL8) Biomarker Activity (AID 2283078); conditions: primary human HUVEC with PBMC; actives raise or lower the signal
In short: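 HUVEC + PBMC co-culture, LPS-activated; test chemicals dosed, IL-8 read by ELISA at 24 h. Bidirectional curve fit vs DMSO baseline (gain or loss of signal).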

[8] = BSK_LPS_SRB: Viability Assessment in the BioMAP Diversity Plus: LPS Assay (AID 2283079); conditions: primary human HUVEC with PBMC;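 also: total protein by sulforhodamine B absorbance as a cytotoxicity measure; measured one day after compound addition; fitted in both directions against DMSO so loss or gain of signal counts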
In short: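 HUVEC + PBMC co-culture, LPS-stimulated; compound 24 h. 10% TCA fix, 0.1% SRB stain, A560. Bidirectional fit vs DMSO.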

[9] = read-out: Interleukin-1 alpha (IL1a), IL1A (gene 3552); assay: BSK_LPS_IL1a: BioMAP Diversity Plus: LPS Assay for Interleukin-1 alpha (IL1a) Biomarker Activity (AID 2283080); conditions: primary human HUVEC with PBMC; actives raise or lower the signal
In short: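 HUVEC/PBMC co-culture, LPS system; 24 h after dosing; IL-1a by ELISA; gain or loss of signal fitted bidirectionally vs DMSO baseline.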

[10] = BSK_LPS_PGE2: BioMAP Diversity Plus: LPS Assay for Prostaglandin E2 (PGE2) Biomarker Activity (AID 2283082); conditions: primary human HUVEC with PBMC; actives raise or lower the signal;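 as to AC50: secreted prostaglandin E2 measured by ELISA in LPS-stimulated co-culture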
In short: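 HUVEC plus human PBMC co-culture stimulated with LPS; secreted PGE2 quantified by ELISA 24 h after chemical dosing. Activity fitted bidirectionally against DMSO baseline; parallel SRB staining (0.1% SRB after 10% TCA fixation, 560 nm) flags overt cytotoxicity.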

[11] = read-out: Tissue Factor, F3 (gene 2152); assay: BSK_LPS_TissueFactor: BioMAP Diversity Plus: LPS Assay for Tissue Factor Biomarker Activity (AID 2283084); conditions: primary human HUVEC with PBMC; actives raise or lower the signal
In short: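 HUVEC/PBMC co-culture, LPS-activated; CD142 ELISA read 24 h post-dose; bidirectional curve fit vs DMSO negative control.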

[12] = read-out: Tumor necrosis factor (Homo sapiens) (UniProt P01375); assay: BSK_LPS_TNFa: BioMAP Diversity Plus: LPS Assay for Tumour Necrosis Factor alpha (TNFa) Biomarker Activity (AID 2283085); conditions: primary human HUVEC with PBMC; actives raise or lower the signal
In short: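 Human umbilical vein endothelial cells co-cultured with PBMC and stimulated with LPS. TNFa was measured by ELISA 24 h after chemical dosing, fitted bidirectionally relative to DMSO.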

[13] = read-out: Vascular cell adhesion molecule 1 (VCAM1), VCAM1 (gene 7412); assay: BSK_LPS_VCAM1: BioMAP Diversity Plus: LPS Assay for Vascular cell adhesion molecule 1 (VCAM1) Biomarker Activity (AID 2283086); conditions: primary human HUVEC with PBMC; actives raise or lower the signal
In short: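 Human umbilical vein endothelial cells co-cultured with PBMC and stimulated with LPS; VCAM-1 measured by ELISA 24 h after dosing. Bidirectional curve fitting against DMSO baseline; cytotoxicity tracked in parallel by SRB total-protein staining.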

[14] = read-out: CD40, CD40 (gene 958); assay: BSK_SAg_CD40: BioMAP Diversity Plus: SAg Assay for CD40 Biomarker Activity (AID 2283088); conditions: primary human HUVEC with PBMC; actives raise or lower the signal
In short: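 HUVEC/PBMC co-culture, 24 h post-dose; CD40 by ELISA, fluorescence intensity; bidirectional fit vs DMSO negative control.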

[15] = read-out: CD69, CD69 (gene 969); assay: BSK_SAg_CD69: BioMAP Diversity Plus: SAg Assay for CD69 Biomarker Activity (AID 2283089); conditions: primary human HUVEC with PBMC; actives raise or lower the signal;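 as to AC50: cell surface CD69 protein quantified by ELISA with fluorescence detection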
In short: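 Values derive from bidirectional fitting relative to DMSO vehicle. Cells: umbilical vein endothelium plus peripheral blood mononuclear cells, treated 24 h before fluorescent ELISA for CD69.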

[16] = read-out: Monocyte Chemoattractant Protein-1 (MCP1), CCL2 (gene 6347); assay: BSK_SAg_MCP1: BioMAP Diversity Plus: SAg Assay for Monocyte Chemoattractant Protein-1 (MCP1) Biomarker Activity (AID 2283090); conditions: primary human HUVEC with PBMC; actives raise or lower the signal
In short: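 MCP-1 levels in the endothelial–PBMC SAg co-culture were quantified by ELISA at 24 h post-dosing; both increases and decreases versus DMSO scored. Cytotoxicity monitored by SRB total protein in parallel cultures.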

[17] = read-out: Monocyte Chemoattractant Protein-1 (MCP1), CCL2 (gene 6347); assay: BSK_LPS_MCP1: BioMAP Diversity Plus: LPS Assay for Monocyte Chemoattractant Protein-1 (MCP1) Biomarker Activity (AID 2283081); conditions: primary human HUVEC with PBMC; actives raise or lower the signal;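 also: secreted MCP-1 protein quantified by ELISA in culture supernatant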
In short: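 ELISA read-out of MCP-1 after 24 h chemical dosing of a human umbilical vein endothelial cell/peripheral blood mononuclear cell co-culture stimulated with LPS. Gain or loss of signal fitted relative to DMSO controls.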

[18] = read-out: CD38, CD38 (gene 952); assay: BSK_SAg_CD38: BioMAP Diversity Plus: SAg Assay for CD38 Biomarker Activity (AID 2283087); conditions: primary human HUVEC with PBMC; actives raise or lower the signal
In short: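 Human HUVEC plus PBMC co-culture stimulated with superantigen; CD38 measured by ELISA 24 h after chemical dosing. Fluorescence read-out, bidirectional fit against DMSO; cytotoxicity tracked in parallel by SRB and Alamar Blue.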

[19] = read-out: Macrophage colony-stimulating factor (MCSF), CSF1 (gene 1435); assay: BSK_LPS_MCSF: BioMAP Diversity Plus: LPS Assay for Macrophage colony-stimulating factor (MCSF) Biomarker Activity (AID 2283083); conditions: primary human HUVEC with PBMC; actives raise or lower the signal
In short: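 HUVEC + PBMC co-culture (human primary), 24 h post-dose; M-CSF by ELISA; gain/loss of signal fitted bidirectionally vs DMSO baseline.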

Measured: AC50

E-selectin (Homo sapiens), sequence (P16581 whole entry, looked up): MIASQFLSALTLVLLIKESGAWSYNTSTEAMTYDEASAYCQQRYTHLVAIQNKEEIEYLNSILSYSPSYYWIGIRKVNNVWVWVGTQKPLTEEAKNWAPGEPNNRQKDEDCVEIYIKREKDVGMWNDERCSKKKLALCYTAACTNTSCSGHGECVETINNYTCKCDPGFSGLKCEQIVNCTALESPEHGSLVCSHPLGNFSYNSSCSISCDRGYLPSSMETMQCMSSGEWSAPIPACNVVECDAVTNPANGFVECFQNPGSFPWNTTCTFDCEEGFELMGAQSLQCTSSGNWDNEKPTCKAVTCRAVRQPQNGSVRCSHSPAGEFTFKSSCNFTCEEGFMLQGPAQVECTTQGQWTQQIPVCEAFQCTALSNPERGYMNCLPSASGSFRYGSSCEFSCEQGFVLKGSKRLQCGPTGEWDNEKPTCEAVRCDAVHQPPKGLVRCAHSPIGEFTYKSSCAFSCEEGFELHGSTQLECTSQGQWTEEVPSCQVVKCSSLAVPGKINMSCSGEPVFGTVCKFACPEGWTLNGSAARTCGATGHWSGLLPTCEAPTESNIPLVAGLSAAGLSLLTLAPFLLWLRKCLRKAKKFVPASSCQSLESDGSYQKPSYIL
Tumor necrosis factor (Homo sapiens), sequence (P01375 whole entry, looked up): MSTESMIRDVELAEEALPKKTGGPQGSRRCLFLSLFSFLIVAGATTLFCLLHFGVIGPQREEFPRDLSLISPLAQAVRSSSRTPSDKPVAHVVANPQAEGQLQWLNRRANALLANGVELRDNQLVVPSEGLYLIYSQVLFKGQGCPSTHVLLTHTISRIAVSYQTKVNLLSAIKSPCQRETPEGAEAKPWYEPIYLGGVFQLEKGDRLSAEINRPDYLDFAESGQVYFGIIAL

Cc1cc2c(cc1C(F)(F)F)N(C(=O)Nc1ccc(Oc3cccnc3C)nc1)CC2
active: [1] 23.6 µM | [3] 29.8 µM | [4] 29.2 µM | [5] 12.1 µM | [7] 2.7 µM | [9] 3.65 µM | [13] 14.4 µM | [14] 18.4 µM
inactive: [2] | [6] | [8] | [10] | [11] | [12] | [15] | [16]

COc1ccc2cc(S(=O)(=O)N[C@H](CC(=O)N[C@H](Cc3ccc(CN4[C@H](C)CCC[C@@H]4C)cc3)C(=O)N(C)C(C)C)c3ccc4c(c3)OCO4)ccc2c1
active: [3] 32.8 µM | [5] 11.6 µM | [6] 31.3 µM | [7] 5.7 µM | [8] 15.5 µM | [9] 14.5 µM | [17] 23.1 µM | [10] 31.1 µM | [11] 33.9 µM | [12] 33.6 µM | [13] 11.3 µM | [18] 26.2 µM | [14] 24 µM | [15] 24.5 µM | [16] 19.1 µM
inactive: [1] | [2] | [4]

CCCCCCCCOC(=O)c1cc(O)c(O)c(O)c1
active: [1] 8.45 µM | [2] 27.4 µM | [3] 8.92 µM | [4] 18.2 µM | [6] 36.6 µM | [7] 24.6 µM | [8] 25.6 µM | [9] 20 µM | [10] 5.32 µM | [11] 32.4 µM | [12] 32.3 µM | [13] 30.6 µM | [14] 14.8 µM | [15] 16.6 µM | [16] 20 µM

O=c1c(-c2ccc(O)cc2)coc2cc(O)cc(O)c12
active: [3] 20 µM | [5] 14.3 µM | [6] 31.7 µM | [7] 20 µM | [8] 12 µM | [9] 16 µM | [17] 17.9 µM | [10] 10 µM | [19] 14.8 µM | [11] 13.2 µM | [12] 15.8 µM | [13] 13.9 µM | [18] 25.1 µM | [14] 25.6 µM | [15] 20 µM | [16] 18.7 µM
inactive: [1] | [2] | [4]
